# In PubChem BioAssay:
# Active and inactive are the calls of the source. Unless noted, how the calls were made is not given here.
# Key:
# [1] = compounds binding Alexa647 anti-His antibody – biochemical, small-molecule microarray, 635 nm fluorescence, artefact control for SMM control protein annotation, primary screen (AID 1128); settings: higher = more signal;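 further: score merges feature fluorescence with signal-to-noise for each printed compound spot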
# [2] = tested on: Human papillomavirus type 1a E7 protein (residues 1-88); test: HPV1a E7 small-molecule binders, primary screen, biochemical, small-molecule microarray, residues 1-88, 635 nm (AID 1129); settings: small-molecule microarray binding, fluorescence 635 nm; higher = more signal
# [3] = biological target: Focal adhesion kinase 1 (Homo sapiens) (UniProt Q05397); test: PTK2 protein binding on printed compound slides – biochemical, small-molecule microarray, 635/667 nm fluorescence, BSA, DTT, primary screen (AID 1130); settings: 635 nm fluorescence, higher = more signal;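 further: composite of spot emission at 667 nm and signal to noise over triplicate slides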
# [4] = tested on: Fibrinogen (Alexa647-labelled); test: Alexa647-fibrinogen binding to printed small molecules – biochemical, small-molecule microarray, 635/667 nm fluorescence, artefact control for SMM control-protein annotation, profiling panel (AID 1131); settings: fibrinogen-A647 binding fluorescence, higher = more signal;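 further: z-score merges 667 nm fluorescence with per-spot signal-to-noise over triplicate slides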
# [5] = biological target: Follistatin (Homo sapiens) (UniProt P19883); test: FST protein binding to printed compounds – biochemical, small-molecule microarray, 635/667 nm fluorescence, primary screen (AID 1132); settings: 635 nm fluorescence, higher = more signal
# [6] = biological target: Fibroblast growth factor 2 (Homo sapiens) (UniProt P09038); test: basic fibroblast growth factor binding to printed compounds – biochemical, small-molecule microarray, 635/667 nm fluorescence, primary screen (AID 1133); settings: FGF2, fluorescence 635/667, higher = more signal
# [7] = JC-1 mitochondrial potential readout, lung cancer cells – cell-based, A549, JC-1 fluorescence, basal, 24 h, 100 nL, profiling panel (AID 1138); settings: higher = more signal;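 further: A549 lung adenocarcinoma cells under basal conditions with no added stimulus; test concentration not given here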
# Lefty1 = Lefty1 protein binding to printed compounds – biochemical, small-molecule microarray, 635/667 nm fluorescence, primary screen (AID 1139); settings: fluorescence 635/667, higher = more signal
# [8] = tested on: wheat germ agglutinin (Triticum aestivum), Alexa647-labelled; test: Alexa647-WGA lectin binding to printed small molecules – biochemical, small-molecule microarray, 635/667 nm fluorescence, artefact control for SMM control-protein annotation, profiling panel (AID 1140); settings: WGA-A647 binding, 635 nm fluorescence, higher = more signal;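 further: score merges 667 nm feature emission with signal to noise over triplicate slides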
# [9] = biological target: Luciferin 4-monooxygenase (Photinus pyralis) (UniProt P08659); test: inhibition of purified Photinus pyralis luciferase – biochemical, luminescence, purified enzyme, 2006 set, primary screen (AID 1141); settings: purified firefly luciferase, SteadyGlo luminescence, 30 min; higher = more signal, called active from +8 up or from −8 down;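 further: cell-free assay with purified firefly luciferase at 100 ng per well in PBS; test concentration not given here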
# [10] = tested on: Wnt5a (protein binding on small-molecule microarray); test: small molecules binding Wnt5a protein – biophysical, small-molecule microarray, 635/667 nm fluorescence, primary screen (AID 1142); settings: 635 nm fluorescence, higher = more signal;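 further: fluorescence read at 667 nm with signal to noise per printed feature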
# [11] = ATP-based viability of Huh7 replicon cells – cell-based, CellTiter-Glo luminescence, basal, 48 h, cytotoxicity control for HCV replication inhibitor project, primary screen (AID 1143); settings: higher = more signal, called active from +8 up or from −8 down;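 further: Huh7 hepatoma cells carrying a hepatitis C replication reporter with no stimulus; test concentration not given here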
# [12] = Pseudomonas biofilm growth suppression – PAO1 strain, BacTiter-Glo luminescence, LB-PBS, primary screen (AID 1144); settings: P. aeruginosa PAO1 biofilm, 12 h, higher = more signal
# [13] = basal CRE-LacZ reporter activity in PC12 – cell-based, unstimulated, primary screen (AID 1145); settings: no forskolin, luminescence, 4.5 h, higher = more signal, called active from +8 up or from −8 down
# [14] = forskolin-driven CRE-LacZ activity in PC12 – cell-based, CRE-LacZ reporter, forskolin-stimulated, primary screen (AID 1146); settings: luminescence, 4.5 h, higher = more signal, called active from +8 up or from −8 down;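 further: PC12 cells with 6xCRE LacZ reporter stimulated by forskolin 10 µM; beta-galactosidase reporter signal reflecting CREB driven transcription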
# [15] = biological target: Streptavidin (Streptomyces avidinii) (UniProt P22629); test: compounds binding control protein streptavidin – biophysical, small-molecule microarray, 635/667 nm fluorescence, artefact control for SMM compound annotation, primary screen (AID 1147); settings: higher = more signal;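 further: signal reflects streptavidin binding to arrayed compounds as a control protein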
# [16] = probe aInhba binding on compound microarray – biochemical, small-molecule microarray, 635/667 nm fluorescence, primary screen (AID 1148); settings: higher = more signal;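 further: score merges 667nm spot fluorescence with signal-to-noise for antibody binding to printed compounds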
# Torsin-1A (Homo sapiens) [17] = biological target: Torsin-1A (Homo sapiens) (UniProt O14656); test: TOR1A wild-type binding on microarray – cell lysate, small-molecule microarray, lysate, 635/667 nm, primary screen (AID 1149); settings: COS7 hTOR1A-WT lysate, 635 nm fluorescence, higher = more signal
# Torsin-1A (Homo sapiens) [18] = biological target: Torsin-1A (Homo sapiens) (UniProt O14656); test: torsin A mutant lysate binding on microarrays – cell lysate, small-molecule microarray, COS7 lysate, 635/667 nm fluorescence, primary screen (AID 1150); settings: COS7 hTOR1A mutant lysate, 635 nm fluorescence, higher = more signal;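 further: score pools 667 nm emission and signal to noise measuring lysate protein binding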
# [19] = tested on: Sonic hedgehog protein (Shh); test: Sonic hedgehog microarray binding compounds – biochemical, small-molecule microarray, 635/667 nm fluorescence, primary screen (AID 1151); settings: 635 nm fluorescence, higher = more signal;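 further: Shh protein binding to compounds spotted on small-molecule microarray slides; score combines spot fluorescence intensity with signal-to-noise across triplicate slides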
# Focal adhesion kinase 1 (Homo sapiens), sequence (Q05397 whole entry, looked up): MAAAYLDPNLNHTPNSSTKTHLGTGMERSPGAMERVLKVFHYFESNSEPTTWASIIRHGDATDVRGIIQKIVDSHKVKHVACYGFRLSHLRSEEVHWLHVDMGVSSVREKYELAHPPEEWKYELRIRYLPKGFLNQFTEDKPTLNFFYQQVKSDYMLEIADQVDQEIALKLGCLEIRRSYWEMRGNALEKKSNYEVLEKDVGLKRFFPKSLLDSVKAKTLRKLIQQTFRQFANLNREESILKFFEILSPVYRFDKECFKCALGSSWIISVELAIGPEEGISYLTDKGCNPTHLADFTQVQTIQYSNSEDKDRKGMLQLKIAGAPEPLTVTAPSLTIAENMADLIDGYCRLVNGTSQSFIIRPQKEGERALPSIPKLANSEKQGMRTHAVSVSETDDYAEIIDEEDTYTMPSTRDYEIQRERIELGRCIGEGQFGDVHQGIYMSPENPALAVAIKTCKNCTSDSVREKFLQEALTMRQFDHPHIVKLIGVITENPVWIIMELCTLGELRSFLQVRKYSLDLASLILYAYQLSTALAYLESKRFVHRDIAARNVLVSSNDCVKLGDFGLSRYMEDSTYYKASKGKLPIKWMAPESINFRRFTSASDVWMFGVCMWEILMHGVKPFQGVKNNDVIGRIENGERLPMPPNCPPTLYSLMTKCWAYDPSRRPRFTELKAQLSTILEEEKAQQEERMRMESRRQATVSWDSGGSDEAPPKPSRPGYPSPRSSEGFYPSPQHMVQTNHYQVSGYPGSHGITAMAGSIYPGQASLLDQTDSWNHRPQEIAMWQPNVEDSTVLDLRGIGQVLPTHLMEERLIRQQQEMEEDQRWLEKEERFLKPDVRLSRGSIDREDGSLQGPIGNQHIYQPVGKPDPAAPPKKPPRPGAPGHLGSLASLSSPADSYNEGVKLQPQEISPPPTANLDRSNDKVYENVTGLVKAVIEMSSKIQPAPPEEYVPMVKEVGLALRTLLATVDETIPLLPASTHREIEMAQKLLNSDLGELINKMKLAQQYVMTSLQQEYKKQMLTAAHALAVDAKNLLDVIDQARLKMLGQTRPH
# Follistatin (Homo sapiens), sequence (P19883 whole entry, looked up): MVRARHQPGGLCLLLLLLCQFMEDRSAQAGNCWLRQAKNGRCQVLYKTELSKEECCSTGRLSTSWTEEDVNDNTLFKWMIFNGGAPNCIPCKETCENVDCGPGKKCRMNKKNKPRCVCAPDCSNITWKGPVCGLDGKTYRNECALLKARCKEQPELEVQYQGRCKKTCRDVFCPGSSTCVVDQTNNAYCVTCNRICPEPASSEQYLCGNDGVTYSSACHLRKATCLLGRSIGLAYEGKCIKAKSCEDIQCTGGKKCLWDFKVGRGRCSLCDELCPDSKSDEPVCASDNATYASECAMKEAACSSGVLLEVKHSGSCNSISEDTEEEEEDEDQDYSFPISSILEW
# Fibroblast growth factor 2 (Homo sapiens), sequence (P09038 whole entry, looked up): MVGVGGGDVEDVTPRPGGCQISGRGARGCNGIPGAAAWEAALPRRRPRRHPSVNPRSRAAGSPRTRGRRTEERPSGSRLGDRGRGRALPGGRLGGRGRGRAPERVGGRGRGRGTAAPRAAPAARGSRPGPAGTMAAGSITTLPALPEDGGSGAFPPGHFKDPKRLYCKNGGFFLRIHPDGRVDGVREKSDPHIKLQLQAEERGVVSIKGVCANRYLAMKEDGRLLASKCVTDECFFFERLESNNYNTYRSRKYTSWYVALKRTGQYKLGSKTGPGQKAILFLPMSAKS
# Luciferin 4-monooxygenase (Photinus pyralis), sequence (P08659 whole entry, looked up): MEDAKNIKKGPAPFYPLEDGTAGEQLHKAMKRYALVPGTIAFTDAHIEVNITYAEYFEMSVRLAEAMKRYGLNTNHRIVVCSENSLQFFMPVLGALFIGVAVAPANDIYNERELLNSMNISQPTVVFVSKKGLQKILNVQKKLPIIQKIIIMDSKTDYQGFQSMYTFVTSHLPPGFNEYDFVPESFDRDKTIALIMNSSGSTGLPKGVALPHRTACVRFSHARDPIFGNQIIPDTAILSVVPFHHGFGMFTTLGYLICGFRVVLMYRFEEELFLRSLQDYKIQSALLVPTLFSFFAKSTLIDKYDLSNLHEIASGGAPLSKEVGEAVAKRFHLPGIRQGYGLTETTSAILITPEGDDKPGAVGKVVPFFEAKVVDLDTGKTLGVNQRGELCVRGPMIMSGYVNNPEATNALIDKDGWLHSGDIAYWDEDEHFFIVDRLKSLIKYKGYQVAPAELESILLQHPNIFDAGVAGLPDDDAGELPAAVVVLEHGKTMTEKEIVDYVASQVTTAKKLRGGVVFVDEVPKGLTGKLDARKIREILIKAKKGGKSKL
# Torsin-1A (Homo sapiens), sequence (O14656 whole entry, looked up): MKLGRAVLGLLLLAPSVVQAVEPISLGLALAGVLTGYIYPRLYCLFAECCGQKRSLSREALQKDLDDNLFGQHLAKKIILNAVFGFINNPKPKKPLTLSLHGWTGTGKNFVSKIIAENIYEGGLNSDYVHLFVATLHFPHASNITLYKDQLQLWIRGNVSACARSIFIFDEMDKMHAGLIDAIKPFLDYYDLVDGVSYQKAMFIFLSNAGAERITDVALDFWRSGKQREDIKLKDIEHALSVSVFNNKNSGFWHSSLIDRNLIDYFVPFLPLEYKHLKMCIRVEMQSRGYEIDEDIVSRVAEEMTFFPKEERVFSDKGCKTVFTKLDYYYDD
# Streptavidin (Streptomyces avidinii), sequence (P22629 whole entry, looked up): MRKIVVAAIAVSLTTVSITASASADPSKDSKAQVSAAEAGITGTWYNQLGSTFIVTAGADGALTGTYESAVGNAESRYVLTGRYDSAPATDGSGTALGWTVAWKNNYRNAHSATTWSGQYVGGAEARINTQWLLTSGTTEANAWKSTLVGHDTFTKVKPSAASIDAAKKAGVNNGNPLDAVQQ
Compound,composite z-score [1],composite z-score [2],composite z-score [3],composite z-score [4],composite z-score [5],composite z-score [6],z-score [7],composite z-score (Lefty1),composite z-score [8],z-score [9],composite z-score [10],z-score [11],z-score [12],z-score [13],z-score [14],composite z-score [15],composite z-score [16],composite z-score (Torsin-1A (Homo sapiens) [17]),composite z-score (Torsin-1A (Homo sapiens) [18]),composite z-score [19]
COCCOC(=O)N1C(=O)[C@@]2(c3cc(C#CC4=CCCCC4)ccc31)[C@H](C(=O)N1CCN(c3ncccn3)CC1)[C@H]1C(=O)O[C@H](c3ccccc3)[C@H](c3ccccc3)N1[C@@H]2c1ccc(OCCO)cc1,1.07,1.16,0.31,0.229,1.29,1.59,-1.01,1.03,0.232,-1.03 (inactive),0.572,-0.922 (inactive),-0.38 (inactive),-1.57 (inactive),-0.0728 (inactive),0.832,0.471,0.804,0.606,1.04
C=CCC(OC(C)=O)[C@@H]1[C@@H](N(Cc2ccc(-c3ccccc3)cc2)C(=O)c2ccc(C)cc2)c2cc(OCCCO)ccc2N1C(=O)c1ccc2ccccc2n1 (stereo not given in full),-0.512,-0.0119,-0.0203,-0.459,0.0869,-0.006,3.18,-0.135,-0.0101,-1.9 (inactive),-0.162,-1.16 (inactive),-1.41 (inactive),5.54 (inactive),-0.523 (inactive),0.105,0.173,-0.211,0.115,0.794
C=C(CCCC)C(=O)CC[C@H](OC(=O)c1ccccc1-c1ccccc1C(=O)O)c1ccc(CO)o1,1.22,1.22,-0.116,0.954,1.1,0.905,-0.541,1.57,1.14,-1.96 (inactive),0.123,0.0343 (inactive),-0.976 (inactive),-0.177 (inactive),-0.56 (inactive),1.5,0.0154,0.472,0.622,1.99
[N-]=[N+]=NCc1ccccc1C[C@]1(C(N)=O)N=C(c2ccc(OCCCO)cc2)O[C@H]1c1ccccc1N=[N+]=[N-],2.21,1.19,0.394,0.751,0.847,-0.386,-0.542,0.0874,1.03,-10.3 (active),0.451,-1.84 (inactive),-0.43 (inactive),-0.254 (inactive),0.248 (inactive),0.978,0.0906,0.0331,0.652,-0.413
CCOC(=O)C1=CC[C@@H](c2cccc(Cl)c2)N(S(=O)(=O)c2ccc(C)cc2)[C@H]1c1ccc(C#N)cc1,0.931,1.26,0.444,0.716,0.938,0.56,1.22,1.09,0.985,1.35 (inactive),0.473,-1.1 (inactive),0.494 (inactive),-0.228 (inactive),0.119 (inactive),1.15,0.0627,0.384,0.788,0.741
